Inconclusive results are not listed. A number with no mark means an inactive call. Active and inactive are the calls of the source. Calls follow the shape of the dose curve; as a rule, active = well fitted cell-killing curve with a large enough effect; inconclusive = small, poorly fitted or top-dose-only effect, or effect the other way; inactive = no such curve, though single readings can be large or run the other way.
Experiments:
[1] = Viability qHTS for spleen associated tyrosine kinase inhibitor (SYKi) naive MV4-11 cells (AID 1963823); conditions: MV4-11 AML viability, CellTiter-Glo luminescence, 72 h; series mostly up to 45 µM; also: nearly all actives have a fitted effect of over 40% in size
Outline: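 Luminescence from CellTiter-Glo, developed 10 min at room temperature, gave viability of MV4-11 cells never exposed to SYK inhibitor. Cells (500/well) had been incubated with compounds for 72 hr under standard culture conditions.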

[2] = Viability qHTS for spleen associated tyrosine kinase inhibitor (SYKi) drug resistant MV4-11 cells (AID 1963824); conditions: SYKi-resistant MV4-11 viability, CellTiter-Glo, 72 h; series mostly up to 45 µM; also: nearly all actives have a fitted effect of over 35% in size
Outline: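 SYK-inhibitor-resistant MV4-11 AML cells were seeded at 500 per well onto compound and cultured 72 hours (37 °C, 5% CO2). CellTiter-Glo was then added, and after 10 min at room temperature, luminescence gave viability.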
Potency is read from the fitted curve at half-maximal effect.

SMILES | Potency [1] | Potency [2] | viability (% of control) [1] | viability, % of control [2]
O=C(O[C@H]1[C@@H]2C=CO[C@@H](O[C@@H]3O[C@H](CO)[C@@H](O)[C@H](O)[C@H]3O)[C@@H]2[C@@]2(CO)O[C@@H]12)c1ccccc1 | inactive | inactive | – | –
C=C[C@H](/C=C\c1ccc(O)cc1)c1ccc(O)cc1 | 18.4 µM (active) | 18.4 µM (active) | – | –
CC1CCCC(O)CC(=O)c2c(O)cc(O)cc2CC(=O)O1 (stereo not given) | 3.21 µM (active) | 2.02 µM (active) | – | –
CC(=O)O[C@@H]1CC[C@@]2(C)[C@H](CC[C@@H]3[C@@H]2C[C@H](OC(C)=O)[C@]2(C)[C@@H](C(C)=O)CC[C@@H]32)C1 | 8.2 µM (active) | 8.2 µM (active) | – | –
O=c1cc(NCCCN[C@@H]2CCOc3c(Br)cc(Br)cc32)[nH]c2ccsc12 | 10.3 µM (active) | 7.31 µM (active) | – | –
CN1c2c(nc(N)[nH]c2=O)NC[C@@H]1CNc1ccc(C(=O)N[C@@H](CCC(=O)O)C(=O)O)cc1 | inactive | inactive | – | –
Cc1ccc(C2(COC(=O)C(C)C)CO2)c(OC(=O)C(C)C)c1 (stereo not given) | 1.8 µM (active) | 2.02 µM (active) | – | –
CN1CCN(C2Cc3ccccc3Sc3ccc(Cl)cc32)CC1 (stereo not given) | 3.35 µM (active) | 3.35 µM (active) | – | –
C=C1CC[C@@H]2[C@@](C)(CO[C@@H]3O[C@H](CO)C(O)[C@H](O)C3O)[C@H](O)CC[C@@]2(C)[C@@H]1CC/C(C)=C/CO (stereo not given in full) | – | – | 93.2% [at 9.25 µM] | 101% [at 9.25 µM]
O=C(O)/C=C/c1ccc(O[C@@H]2O[C@H](CO)[C@@H](O)[C@H](O)[C@H]2O)cc1 | inactive | inactive | – | –

— PubChem BioAssay (NCATS)
